# Assay outcomes deposited in PubChem BioAssay by National Center for Advancing Translational Sciences (NCATS).
# WRN inhibitor: WRN helicase (human) inhibition; Q14191; WRN helicase unwinding, fluorescent forked duplex, kinetic; Potency, µM (titrated, usually from 114 µM), for the others: top-dose activity change, negative = inhibition, hits mostly inhibitors; 360,000 compounds, 0.46% hits; AID 651768; further: potency means the concentration at half of the fitted maximal effect; nearly all actives have a fitted effect of over 55% in size
#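 Enzyme (20 nM final) and test compound sit together 15 min at room temperature before substrate addition. Substrate is a single-forked duplex oligonucleotide (100 nM) labelled with fluorophore and quencher, with 2 mM ATP; helicase unwinding raises red fluorescence, read kinetically.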
# USP1 inh: inhibitors of human USP1/UAF1 deubiquitinase; recombinant USP1/UAF1, Ub-Rhodamine cleavage fluorescence; Potency, µM (titrated, usually from 57.1 µM), for the others: top-dose activity change, negative = inhibition, hits mostly inhibitors; 390,000 compounds, 0.23% hits; AID 743255; further: potency means the concentration at half of the fitted maximal effect; nearly all actives have a fitted effect of over 60% in size
#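 1 nM enzyme complex + cpd, 15 min RT; start with Ub-Rho 150nM final; kinetic fluorescence ex 480/em 540, 6 reads q60 s. Buffer 50mM HEPES pH 7.8, 0.5mM EDTA, 0.1 mg/ml BSA, 1mM TCEP, 0.01% Tween-20.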
# PLK1 PBD block: inhibitors of human PLK1 polo-box domain binding | P53350 | Plk1 PBD binding of FITC phosphopeptide, fluorescence polarization | Potency, µM, inactives show max response, negative = inhibition, most hits filed as inhibitors | 360,000 compounds, 2.8% hits; further: potency means the concentration at half of the fitted maximal effect; series mostly up to about 57 µM; nearly all actives have a fitted effect of over 65% in size
# PI5P4K alpha inh: inhibitors of human PI5P4K alpha | P48426 | PI5P4Kalpha enzyme, ADP-Glo luminescence, 60 min; stronger effect = lower value | max response, % | 330,000 compounds, 1.2% hits | AID 652105; active means max response of -50% or lower; inconclusive means between -30% and -50%; inactive means -30% or higher; further: value at the top dose of about 77 µM
# Target sequence (P48426 whole entry, looked up): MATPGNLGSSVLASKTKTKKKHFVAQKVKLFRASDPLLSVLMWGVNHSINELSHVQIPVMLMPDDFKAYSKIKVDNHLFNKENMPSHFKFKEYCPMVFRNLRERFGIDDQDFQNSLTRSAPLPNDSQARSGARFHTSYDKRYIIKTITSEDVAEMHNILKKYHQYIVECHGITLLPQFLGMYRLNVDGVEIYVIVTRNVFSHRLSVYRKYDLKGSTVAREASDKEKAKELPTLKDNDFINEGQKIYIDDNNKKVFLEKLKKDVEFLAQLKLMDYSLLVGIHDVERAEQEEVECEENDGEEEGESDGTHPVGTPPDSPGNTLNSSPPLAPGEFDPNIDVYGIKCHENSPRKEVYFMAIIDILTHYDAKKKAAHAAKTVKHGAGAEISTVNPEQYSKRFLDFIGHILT
#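 Compounds were pin-transferred onto PI5P4Kalpha and substrate in HEPES pH 7.4 buffer with EGTA, CHAPS and 5% DMSO. ATP (5 microM final) started the reaction, which ran 60 minutes at room temperature before ADP-Glo detection.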
# USP2a block: inhibitors of human ubiquitin-specific protease USP2a; O75604; USP2 core, Ub-CHOP2 coupled fluorogenic reporter, 485/531; Potency, µM (highest dose often 38.3 µM), for the others: at the top dose activity change, negative = inhibition, usual class: inhibitors; 330,000 compounds, 0.01% hits; AID 463254;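 further: potency means the concentration at half of the fitted maximal effect; plate controls were DMSO wells for no effect and full inhibition by NEM control for full effect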
#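 Deubiquitinase activity read as fluorescence (485/531 nm) after Ub-CHOP2 cleavage activates the enterokinase reporter on its substrate; USP2 core 10nM, Ub-CHOP2 and substrate 25nM each, 30min compound preincubation then 60min RT; data normalized to NEM, curves fitted.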
# * = called active by the depositor; ? = inconclusive; · = not tested or not shown; [ ] = remark or other dose. Rows were chosen to be rich in hits. Some 3.3% of all compounds tested hit in one or more screens of this group. Unless noted, the call rests on the fitted dose curve; in most records, active means well fitted curve in the direction sought with a large enough effect; inconclusive means small, poorly fitted or top-dose-only effect, or another doubt; inactive means no such curve, though single readings can be large; an effect the other way counts as inactive or inconclusive. Unless noted, on the % scale 0 is the no-effect control and ±100 the full control effect.
SMILES,WRN inhibitor,USP1 inh,PLK1 PBD block,PI5P4K alpha inh,USP2a block
Cc1ccc(S(=O)(=O)N(C)CC(=O)Nc2nc3ccccc3s2)cc1,-10%,-8%,-9%,-2,2%
COc1ccc2cc(/C=C3\SC(=S)NC3=O)c(N3CCOCC3)nc2c1,-7%[11.6 µM],-20%,?,-62*,1%
COc1ccc(N(CC(=O)Nc2cc(C)ccc2C)S(=O)(=O)c2ccccc2[N+](=O)[O-])c(OC)c1,-8%,-4%,12µM*,-24,-12%
COc1c(C)cc(S(=O)(=O)NCCc2c(C)[nH]c3ccccc23)c(C)c1C,·,-23%,·,·,·
O=C(O)c1ccc(C=C(c2nc3ccccc3s2)c2nc3ccccc3s2)cc1,-24%,?,30µM*,11,4%
Nc1sc(Cc2ccccc2)cc1C(=O)c1c(-c2ccccc2)[nH]c2ccccc12,-11%,·,19µM*,-28,·
COCCNC(=O)CSc1nc2nn(-c3ccccc3)c(=O)c-2c2n1CCCCC2,-1%,-6%,24µM*,-27,-1%
O=C1C(Br)=C(c2ccccc2)C(c2ccccc2)=C1c1ccccc1,?,-3%,2.7µM*,0,·
O=C(NCc1ccc(F)cc1)c1ccc(NC(=O)N2CC3CCCN3c3ccccc32)cc1 (stereo not given),·,-13%,·,·,·
CCOc1ccc2[nH]c3nc(SCC(=O)NCC4CCCO4)nnc3c2c1 (stereo not given),-27%,-8%,-7%,-12,-1%
O=C1c2ccccc2C(=O)c2c(O)c(O)cc(O)c21,249%,-34%,27µM*,-106*,0%
CCCOC(=O)C1=C(C)NC(=O)NC1c1ccc(Br)s1 (stereo not given),-4%[57.1 µM],-10%,24µM*,-15,1%
COc1ccc(N2C(=O)CS(=O)(=O)C23C(=O)N(Cc2ccc(F)cc2)c2ccc(C)cc23)cc1 (stereo not given),·,-29%,·,·,·
CCN(CC)C(=O)CSc1nc(N)c(C#N)c(-c2cccs2)c1C#N,3%,-11%,-2%,·,2%
Cc1cc(C)n2c(SCC(O)=C(C#N)c3nc4ccccc4[nH]3)nnc2n1,?,-14%,-26%,-74*,·
COc1cc(OC)c(NC(=O)CN2C(=O)CCn3nc(-c4cccn4C)cc32)cc1Cl,·,-28%,·,·,·
COC(=O)Cn1cc(C(=O)C2CC2)c2ccccc21,2%[57.1 µM],-6%,-10%,8,4%
Cc1cccc(N2CCN(S(=O)(=O)c3ccc4c(c3)NC(=O)CS4)CC2)c1C,-13%,-11%,27µM*,1,-1%
CCOC(=O)CSc1nc2c(sc(=S)n2-c2ccc(CC)cc2)c(=O)[nH]1,-7%,?,-25%,-13,3%
Cc1ccc(S(=O)(=O)n2nc(OC(=O)c3c(-c4ccccc4Cl)noc3C)cc2N)cc1,5%,-8%,2.7µM*,?,1%
O=C1NC(=S)N/C1=C\c1ccc(N2CCOCC2)cc1,0%,-16%,3.8µM*,-22,0%
Cc1ccc(NC(=O)C2CCCN(c3cnccn3)C2)cc1Cl (stereo not given),·,-9%,·,·,·
Cc1cc(C(=O)O)c(C)n1-c1ccccc1,-2%,-4%,-2%,-1,2%
Cc1[nH]n(-c2ncc(-c3ccccc3)s2)c(=O)c1C(c1ccc(Cl)cc1)C(C#N)C#N (stereo not given),?,?,3.8µM*,?,-1%
CCOc1ccc2c(c1)nc(SCC(=O)c1cccs1)n2C,-28%,-14%,?,-21,-1%
SMILES,WRN inhibitor,USP1 inh,PLK1 PBD block,PI5P4K alpha inh,USP2a block
Cc1cc(SCC(=O)Nc2nsc(-c3ccc(C(C)(C)C)cc3)n2)nc2ccccc12,·,-23%,·,·,·
CCOC(=O)N1CCN(C(=O)CN(c2cccc(Cl)c2)S(=O)(=O)c2ccccc2)CC1,·,-12%,·,·,·
COc1cc(/C=C2\SC(=S)N(NS(=O)(=O)c3ccc(C)cc3)C2=O)cc(OC)c1OC,-30%,-13%,?,-17,-8%
CCOc1ccc(NC(=O)CSc2nc3ccsc3c(=O)n2CCCCC(=O)O)cc1,-4%[11.6 µM],-23%,-4%,-65*,·
CC(NC(=O)Cn1nc(-c2ccccc2)c2ccccc2c1=O)c1ccccc1 (stereo not given),-3%,-8%,-6%,-9,1%
COc1ccc(C2COc3cc(O)ccc3C2)c(OC)c1O (stereo not given),4%,3%,-6%,-6,·
Cc1ccc2c(c1)c(-c1ccccc1)nc1nnnn12,-9%,-17%,24µM*,?,4%
CCCCOc1cccc(C(=O)N(Cc2ccc(N(C)C)cc2)C2CCS(=O)(=O)C2)c1 (stereo not given),·,-1%,·,·,·
CN(C)CCCNc1oc(/C=C/c2ccc(F)cc2)nc1C#N,·,-16%,·,·,·
COc1cccc(NC(=O)Cn2c(=O)n(Cc3ccco3)c(=O)c3cc(OC)c(OC)cc32)c1,·,-16%,·,·,·
c1ccc(Cc2nnc3sc(-c4ccccn4)nn23)cc1,-4%,-2%,24µM*,·,1%
CCCn1nnnc1NC(=O)c1cc(Cl)ccc1Cl,-6%,-13%,27µM*,-2,4%
Cc1cccc(NC(=O)CSc2nccn2Cc2ccc(F)cc2)c1C,·,-20%,·,·,·
CCOC(=O)c1ccc(NS(=O)(=O)c2ccc3[nH]c(=O)[nH]c3c2)cc1,-18%,-3%,12µM*,·,3%
COc1cc(NC(=O)c2ccc(COCC(F)(F)F)cc2)cc(OC)c1OC,-4%,1%,4.7µM*,10,7%
C/C(=N\NC(=O)c1ccc(NS(=O)(=O)c2cccs2)cc1)c1ccc(O)cc1O,?,-13%,2%,-96*,3%
O=C1C=C(Nc2ccccc2O)c2ccccc2C1=O,?,18µM*,-12%,-17,2%
COc1ccc(N=N/C(=C\O)C(=O)c2cccs2)cc1,-21%,-29%,-14%,0,0%
CN(C)CCN(Cc1ccco1)C(=O)c1cc2c(s1)-c1ccccc1OC2,·,-16%,·,·,·
O=C(CS(=O)c1ccc(C(F)(F)F)cc1[N+](=O)[O-])Oc1ccc(Cl)cc1 (stereo not given),?,?,13µM*,2,-2%
N/C(=N\OC(=O)c1ccccc1)c1ccccn1,3%,-18%,-6%,?,-1%
Cc1cc(Br)ccc1NC(=O)CN(C)C(=O)CCSc1ccc(F)cc1,-10%,-4%,27µM*,9,-2%
CCOC(=O)C1CCN(C(=O)CC(C)c2ccccc2)CC1 (stereo not given),1%,-6%,24µM*,?,·
O=c1c2sc3ccccc3c2n(Cc2cccc(C(F)(F)F)c2)c(=O)n1Cc1ccc(F)cc1,·,-27%,·,·,·
CCn1c(CCc2nc3ccccc3[nH]2)n[nH]c1=S,-3%,-5%,-18%,5,3%
